These results are taken from PubChem BioAssay (Tox21).

Experiment [1] is described as follows: qHTS assay to identify small molecule antagonists of the androgen receptor (AR) signaling pathway using the MDA cell line in the presence of 0.5 nM R1881 - cell viability counter screen (AID 1259242). Also: nearly all actives have a fitted effect of over 45% in size. Also: potency is read from the fitted curve at half-maximal effect. Put shortly:
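Cytotoxicity toward MDA-kb2 cells is measured by CellTiter-Fluor live-cell protease fluorescence after 16 hr compound exposure at 37C in the presence of 0.5 nM R1881 stimulator.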
On the technique in general: qHTS replaces the single test concentration by a dilution series.

The target in experiment [2] is Androgen receptor (Homo sapiens) (UniProt P10275). The experiment in a line: qHTS assay to identify small molecule antagonists of the androgen receptor (AR) signaling pathway using the MDA cell line in the presence of 0.5 nM R1881 (AID 1259243). Also: nearly all actives have a fitted effect of over 50% in size. Also: potency is read from the fitted curve at half-maximal effect. Put shortly:
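Steps: seed MDA-kb2 cells, incubate 5 hr at 37C; pin-transfer compounds in DMSO; add R1881 to 0.5 nM final; incubate 16 hr; add ONE-Glo, wait 30 min at room temperature; read luminescence.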

Experiment [3] in a line: qHTS assay to identify small molecule phospholipidosis (PLD) inducers (AID 1259344; active = well fitted curve in the direction sought with a large enough effect; an effect the other way counts as inactive or inconclusive). The essentials: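 HepG2 cells, 900/well, treated with compound plus LipidTOX Red for 24 h at 37 C; amiodarone positive and DMSO negative controls. Fixed with paraformaldehyde/Hoechst, then high-content imaging scored LipidTOX pit count and integrated intensity per well and per cell.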
The nature of experiment [4]: qHTS assay to identify small molecule HDAC inhibitors (AID 1259364). Also: top concentration of the series differs between compounds; nearly all actives have a fitted effect of over 45% in size. Put shortly:
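Homogeneous cell-based luminescent assay of endogenous class I/II HDAC activity; HCT-116 cells, 2 h compound exposure, 30 min HDAC-Glo development at RT.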

Experiment [5] is described as follows: qHTS assay to identify small molecule HDAC inhibitors - cell viability counter screen (AID 1259365). Also: series mostly up to about 92 µM; nearly all actives have a fitted effect of over 50% in size. Put shortly: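 Measured quantity is CellTiter-Glo luminescence from wild-type HCT-116 cells after compound incubation of 2hr at 37C, 5% CO2; reagent developed 30min at room temperature.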
Experiment [6] is described as follows: qHTS assay to identify small molecule agonists of the sonic hedgehog signaling (Shh) pathway - cell viability counter screen (AID 1259366). Also: nearly all actives have a fitted effect of over 50% in size. Also: potency is read from the fitted curve at half-maximal effect. The essentials:
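In quantitative high-throughput format, 3T3 Gli1-Luc cells were exposed to compounds for 24hr and multiplexed for viability using CellTiter-Fluor, incubated 1hr at 37C before the fluorescence read.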

Experiment [7] is described as follows: qHTS assay to identify small molecule agonists of the sonic hedgehog signaling (Shh) pathway (AID 1259368; calls by dose curve;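 also: NIH/3T3-derived 3T3Gli1-Luc cells carrying a stable Gli1-driven firefly luciferase reporter; series mostly up to about 92 µM; nearly all actives have a fitted effect of over 15% in size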). The essentials:
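Steps: seed 3T3 Gli1-Luc cells, incubate 4 hr at 37 C, pin-transfer compounds in DMSO alongside a positive control, incubate 24 hr, add luciferase detection reagent, wait 30 min at room temperature, read luminescence.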

Experiment [8] in a line: qHTS assay to identify small molecule antagonists of the sonic hedgehog signaling (Shh) pathway (AID 1259369; calls by dose curve; also: nearly all actives have a fitted effect of over 45% in size; also: potency is read from the fitted curve at half-maximal effect). Put shortly: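 Inhibition of Shh signalling is measured as reduced Gli1-response-element firefly luciferase output in an NIH/3T3-derived stable reporter clone stimulated with conditioned medium for 24hr.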
For experiment [9], the target named is Estrogen receptor beta (Homo sapiens) (UniProt Q92731). The experiment in a line: qHTS assay to identify small molecule agonists of the estrogen receptor beta (ER-beta) signaling pathway (AID 1259377; active = well fitted activation curve with a large enough effect in the signal ratio in the repeat runs, not every such curve was filed as active; the % refers to the signal ratio). The essentials: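 Reporter cells (HEK293T, ER-beta-UAS-bla) receive compounds or DMSO after a 6 hr pre-incubation. They then incubate 16 hr at 37C/5% CO2, and fluorescence from LiveBLAzer B/G substrate is measured after 2 hours at room temperature.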

The target is the same in experiment [10]. Kind of experiment: qHTS assay to identify small molecule antagonists of the estrogen receptor beta (ER-beta) signaling pathway (AID 1259378; active = well fitted inhibition curve with a large enough effect in the signal ratio in the repeat runs, not every such curve was filed as active; the % refers to the signal ratio). The essentials:
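ER-beta-UAS-bla HEK293T cells in 2% charcoal-stripped FBS medium treated with compound plus 1nM final 17-beta-estradiol for 16 hr at 37C. Beta-lactamase reporter read by FRET substrate fluorescence after 2 hours at room temperature.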

Experiment [11] in a line: qHTS assay to identify small molecule agonists of the androgen receptor (AR) signaling pathway in the presence of an antagonist - cell viability counter screen (AID 1259379). Also: nearly all actives have a fitted effect of over 25% in size. Also: potency is read from the fitted curve at half-maximal effect. Put shortly: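 Fluorescence from CellTiter-Fluor, added after 15 hr and read 1 hr later, gave cell viability. Cells were MDA-kb2 exposed to compounds (15 concentrations) in the presence of 3.0uM nilutamide at 37C, 0% CO2.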

Experiment [12] is described as follows: qHTS assay to identify small molecule agonists of the estrogen receptor beta (ER-beta) signaling pathway - cell viability counter screen (AID 1259380). Also: nearly all actives have a fitted effect of over 30% in size. Also: potency is read from the fitted curve at half-maximal effect. The essentials:
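Same-well viability counter screen. Cells: ER-beta-UAS-bla HEK293T, plated 6 hr before compound, in 2% charcoal-stripped FBS. Compound exposure 16 hr, 37C; viability by CellTiter-Glo luminescence after 30 min at room temperature.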

Experiment [13] concerns the target Androgen receptor (Homo sapiens) (UniProt P10275). The experiment in a line: qHTS assay to identify small molecule agonists of the androgen receptor (AR) signaling pathway in the presence of an antagonist (AID 1259381; calls by dose curve; also: nearly all actives have a fitted effect of over 15% in size). Put shortly: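 Cells are MDA-kb2 (human breast carcinoma, MMTV-luc, AR/GR responsive). Nilutamide is present at 3.0uM final throughout; compounds are added at 15 concentrations and incubated 16hr at 37C before ONE-Glo luminescence detection.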

Experiment [14] is described as follows: qHTS assay to identify small molecule antagonists of the estrogen receptor beta (ER-beta) signaling pathway - cell viability counter screen (AID 1259382). Also: nearly all actives have a fitted effect of over 55% in size. Also: potency is read from the fitted curve at half-maximal effect. The essentials:
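Following a 6 hr plating period, HEK293T cells carrying a UAS-driven beta-lactamase reporter under ER-beta control received compounds and 1nM E2 (final). After 16 hr at 37C and 2 hr substrate loading, CellTiter-Glo luminescence indicated viability.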

A short description of experiment [15]: qHTS assay to identify small molecule agonists or antagonists of the thyroid stimulating hormone receptor (TSHR) signaling pathway - wild type cell line counter screen (AID 1259384; calls by dose curve). Put shortly: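 Wild-type Hek293 cells, 800/well, 18 h at 37C, then compound with Ro20-1724 for 30 min RT. cAMP by HTRF (cAMP-d2/anti-cAMP cryptate), 1 h RT, fluorescence read. 15 concentrations, triplicates.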

For experiment [16], the target named is Thyrotropin receptor (Homo sapiens) (UniProt P16473). Kind of experiment: qHTS assay to identify small molecule antagonists of the thyroid stimulating hormone receptor (TSHR) signaling pathway (AID 1259385; calls by dose curve; also: nearly all actives have a fitted effect of over 20% in size). The essentials:
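TSHR-HEK293 cells (800/well) plated 18 h, then compounds with Ro20-1724 and TSH at 1.5 ng/mL final, 30 min at room temperature. cAMP quantified by HTRF (cAMP-d2/anti-cAMP-cryptate, 1 h); 15 concentrations in triplicate.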

Experiment [17] can be described thus: qHTS assay to identify small molecule antagonists of the estrogen receptor alpha (ER-alpha) signaling pathway using the BG1 cell line in the presence of 0.1 nM 17-beta-estradiol - cell viability counter screen (AID 1259241). Also: nearly all actives have a fitted effect of over 40% in size. Put shortly:
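In this screen, hormone-deprived VM7Luc4E2 cells were seeded at 4,000 per well, dosed with compound and 0.1 nM estradiol final, and incubated 22 hr at 37C and 5% CO2; fluorogenic live-cell protease signal reported viability.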

The target in experiment [18] is Estrogen receptor (Homo sapiens) (UniProt P03372). Kind of experiment: qHTS assay to identify small molecule antagonists of the estrogen receptor alpha (ER-alpha) signaling pathway using the BG1 cell line in the presence of 0.1 nM 17-beta-estradiol (AID 1259244). Also: nearly all actives have a fitted effect of over 50% in size. Put shortly:
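After 5 days in hormone-depleted medium (charcoal-stripped serum, no phenol red), VM7Luc4E2 cells were seeded, incubated 24 h, then co-treated with compound and 0.1 nM (final) estradiol for 22 h before luminescence detection.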

A short description of experiment [19]: qHTS assay to identify small molecule antagonists of the sonic hedgehog signaling (Shh) pathway - cell viability counter screen (AID 1259367). Also: nearly all actives have a fitted effect of over 55% in size. Put shortly: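 NIH/3T3-derived Gli1-Luc reporter cells, 2,000/well, plated 4 hr before compound addition, then stimulated with conditioned medium for 24 hr at 37C. Viability measured in the same wells by CellTiter-Fluor fluorescence, reagent added at 23 hr for 1 hr.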

The target of experiment [20] is Estrogen receptor (Homo sapiens) (UniProt P03372). The experiment in a line: qHTS assay to identify small molecule agonists of the estrogen receptor alpha (ER-alpha) signaling pathway in the presence of an antagonist (AID 1259383; calls by dose curve; also: top concentration of the series differs between compounds; nearly all actives have a fitted effect of over 15% in size). Put shortly:
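Cells are hormone-deprived for 5 days (charcoal-stripped FBS, no phenol red), plated for 24hr, spiked with 10.0nM ICI-182,780, then dosed at 15 concentrations. After 22hr at 37C, ONE-Glo luminescence reports ERE-luciferase activity.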

Values joined by “and” are separate entries in the source; they are usually repeats but may differ in a detail not shown here. Equal values may be shown once. Records with an inconclusive call do not appear. More than one record can exist for a structure, and the calls need not agree. Active and inactive are the calls of the source. Unless noted, calls follow the shape of the dose curve; as a rule, active = well fitted curve in the direction sought with a large enough effect in the repeat runs; inconclusive = weak or mixed curves; inactive = no such curve, though single readings can be large; an effect the other way counts as inactive or inconclusive.

Sequence of Estrogen receptor (Homo sapiens) (P03372 whole entry, looked up): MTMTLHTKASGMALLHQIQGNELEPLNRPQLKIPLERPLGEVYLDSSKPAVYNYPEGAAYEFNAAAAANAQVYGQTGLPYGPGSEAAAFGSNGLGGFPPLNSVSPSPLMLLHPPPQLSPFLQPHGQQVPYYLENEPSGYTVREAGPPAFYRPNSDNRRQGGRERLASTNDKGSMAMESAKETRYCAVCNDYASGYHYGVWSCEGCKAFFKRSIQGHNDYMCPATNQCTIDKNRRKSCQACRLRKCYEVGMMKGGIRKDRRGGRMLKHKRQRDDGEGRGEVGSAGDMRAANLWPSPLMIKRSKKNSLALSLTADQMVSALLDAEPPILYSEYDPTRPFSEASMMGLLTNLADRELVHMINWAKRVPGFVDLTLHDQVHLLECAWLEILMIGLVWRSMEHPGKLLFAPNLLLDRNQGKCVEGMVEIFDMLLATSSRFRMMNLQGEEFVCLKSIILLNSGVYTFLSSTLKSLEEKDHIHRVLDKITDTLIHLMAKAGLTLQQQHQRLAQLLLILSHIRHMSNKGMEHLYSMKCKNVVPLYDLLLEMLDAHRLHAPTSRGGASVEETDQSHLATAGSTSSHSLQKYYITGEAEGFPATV
Sequence of Thyrotropin receptor (Homo sapiens) (P16473 whole entry, looked up): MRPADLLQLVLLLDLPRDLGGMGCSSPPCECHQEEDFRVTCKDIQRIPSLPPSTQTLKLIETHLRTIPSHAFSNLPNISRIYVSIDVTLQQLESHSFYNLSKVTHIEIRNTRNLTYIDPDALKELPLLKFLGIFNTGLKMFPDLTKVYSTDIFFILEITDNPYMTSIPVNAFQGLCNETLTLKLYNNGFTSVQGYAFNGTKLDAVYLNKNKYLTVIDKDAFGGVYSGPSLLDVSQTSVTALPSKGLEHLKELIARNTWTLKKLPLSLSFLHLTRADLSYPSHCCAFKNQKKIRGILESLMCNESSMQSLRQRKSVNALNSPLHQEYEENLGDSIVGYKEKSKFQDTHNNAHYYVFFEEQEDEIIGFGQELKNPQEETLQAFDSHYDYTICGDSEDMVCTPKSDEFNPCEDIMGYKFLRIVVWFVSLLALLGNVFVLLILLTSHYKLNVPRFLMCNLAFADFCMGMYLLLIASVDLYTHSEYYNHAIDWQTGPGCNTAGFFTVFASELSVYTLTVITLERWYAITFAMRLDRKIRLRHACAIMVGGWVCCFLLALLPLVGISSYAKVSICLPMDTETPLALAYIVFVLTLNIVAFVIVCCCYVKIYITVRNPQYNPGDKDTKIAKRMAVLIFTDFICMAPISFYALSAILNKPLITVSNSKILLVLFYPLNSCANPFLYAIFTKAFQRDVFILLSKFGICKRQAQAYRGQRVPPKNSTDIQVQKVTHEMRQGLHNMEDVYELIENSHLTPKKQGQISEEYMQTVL
Sequence of Estrogen receptor beta (Homo sapiens) (Q92731 whole entry, looked up): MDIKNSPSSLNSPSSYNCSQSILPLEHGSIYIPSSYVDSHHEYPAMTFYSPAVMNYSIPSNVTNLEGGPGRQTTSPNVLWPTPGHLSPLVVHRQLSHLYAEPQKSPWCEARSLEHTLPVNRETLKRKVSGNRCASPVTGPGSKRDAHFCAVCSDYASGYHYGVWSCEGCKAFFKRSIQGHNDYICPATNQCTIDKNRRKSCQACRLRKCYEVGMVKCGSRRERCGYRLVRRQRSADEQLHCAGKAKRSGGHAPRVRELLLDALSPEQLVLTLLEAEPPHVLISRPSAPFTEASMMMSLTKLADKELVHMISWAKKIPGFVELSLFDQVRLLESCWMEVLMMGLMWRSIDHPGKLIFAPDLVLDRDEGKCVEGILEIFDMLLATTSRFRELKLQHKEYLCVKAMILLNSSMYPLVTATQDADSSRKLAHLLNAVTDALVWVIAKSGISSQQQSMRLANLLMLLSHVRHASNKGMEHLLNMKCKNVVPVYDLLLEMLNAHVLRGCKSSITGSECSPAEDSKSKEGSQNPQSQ
Sequence of Androgen receptor (Homo sapiens) (P10275 whole entry, looked up): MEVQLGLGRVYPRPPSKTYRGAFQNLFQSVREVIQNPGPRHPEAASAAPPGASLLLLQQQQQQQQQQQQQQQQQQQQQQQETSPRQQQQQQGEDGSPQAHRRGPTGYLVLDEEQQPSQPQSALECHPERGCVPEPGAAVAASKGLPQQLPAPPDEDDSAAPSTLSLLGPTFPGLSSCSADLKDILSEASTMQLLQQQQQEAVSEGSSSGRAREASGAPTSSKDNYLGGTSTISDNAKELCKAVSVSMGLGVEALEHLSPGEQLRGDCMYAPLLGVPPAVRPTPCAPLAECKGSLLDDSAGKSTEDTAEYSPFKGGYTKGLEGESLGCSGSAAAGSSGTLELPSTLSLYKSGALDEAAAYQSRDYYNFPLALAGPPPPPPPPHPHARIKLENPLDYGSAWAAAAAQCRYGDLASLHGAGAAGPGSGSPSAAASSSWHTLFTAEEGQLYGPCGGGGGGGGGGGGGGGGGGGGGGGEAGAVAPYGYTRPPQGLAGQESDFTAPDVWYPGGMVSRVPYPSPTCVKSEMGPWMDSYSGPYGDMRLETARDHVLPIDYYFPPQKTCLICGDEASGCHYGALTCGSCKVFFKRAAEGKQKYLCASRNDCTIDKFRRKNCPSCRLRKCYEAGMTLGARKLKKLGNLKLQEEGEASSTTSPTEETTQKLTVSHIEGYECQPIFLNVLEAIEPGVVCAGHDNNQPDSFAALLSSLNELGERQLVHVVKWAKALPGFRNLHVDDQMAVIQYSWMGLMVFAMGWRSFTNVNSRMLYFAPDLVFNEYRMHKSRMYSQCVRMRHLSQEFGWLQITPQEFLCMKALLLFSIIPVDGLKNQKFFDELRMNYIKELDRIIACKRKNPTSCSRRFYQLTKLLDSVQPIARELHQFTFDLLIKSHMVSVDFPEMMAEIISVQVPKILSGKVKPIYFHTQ

As to `c1ccc2[nH]ccc2c1`, the Potency in experiment [1] was 9.53 µM (active) and inactive; in [2], 2.39 µM (active) and inactive; in experiment [8], 6.01 µM (active) and inactive; in [11] it was 7.57 µM (active) and inactive; in [12] it was 26.9 µM (active) and inactive; in [14] it was 26.9 µM (active) and inactive. Also, the compound was called inactive in experiment [3], in experiment [5], in [7], in experiment [9], in experiment [15] and in [16]. Besides, the Potency result in [4], in experiment [6], in experiment [10] and in [13] was “inactive” each time.

With `O=C(O)CS`, the Potency entry in experiment [17], in [1], in experiment [18], in experiment [4], in experiment [19] and in [11] was “inactive” in each case. The Potency entry in [12], in [14] and in experiment [20] was “inactive” throughout. For the same compound, the call in experiment [5] and in experiment [7] was inactive. Further, the Potency result in experiment [6] is “inactive and 30.9 µM (active)”; in [8], “inactive and 30.9 µM (active)”.

`CNC[C@H](O)c1cccc(O)c1`: the Potency result in experiment [17], in experiment [1], in experiment [4], in [6], in experiment [19] and in experiment [8] was “inactive” throughout. The Potency result in experiment [10], in [11], in experiment [12] and in [14] was “inactive” each time. For the same compound, the call in experiment [3], in [5], in [7], in experiment [9], in [15] and in [16] was inactive.

As to `O=C(O)CCC(=O)O`, the Potency result in [17], in experiment [1], in [18], in experiment [4], in experiment [6] and in experiment [8] was “inactive” in each case. Moreover, the Potency entry in experiment [11], in experiment [12], in [14] and in experiment [20] was “inactive” throughout. Also, the call in experiment [3], in [5], in [7], in experiment [15] and in experiment [16] was inactive.

In the case of `CC(O)CN(CCN(CC(C)O)CC(C)O)CC(C)O` (stereo unspecified), the Potency entry in experiment [17], in experiment [1], in [4], in experiment [6], in [8] and in experiment [10] was “inactive” in each case. In addition, the Potency result in [11], in experiment [12] and in [14] was “inactive” each time. Also, the result in experiment [3], in [5], in [7], in experiment [9], in experiment [15] and in experiment [16] was inactive.

Take `O=C1NC(=O)c2ccccc21`: the Potency entry in experiment [17], in experiment [1], in experiment [4], in experiment [6], in experiment [19] and in [8] was “inactive” throughout. Further, the Potency entry in experiment [11], in experiment [12] and in [14] was “inactive” in each case. In addition, the outcome in [5], in experiment [7], in [15] and in experiment [16] was inactive.

Consider `O=C1CN(/N=C/c2ccc([N+](=O)[O-])o2)C(=O)N1`, for which the Potency result in experiment [1], in [18], in experiment [4], in [14] and in experiment [20] was “inactive” in each case. Besides, the compound was called inactive in [3], in experiment [5], in [7], in experiment [9], in experiment [15] and in [16]. Also, the Potency is 48.6 µM (active) in experiment [6]; 48.4 µM (active) and 27.3 µM (active) and inactive in experiment [8]; 27.2 µM (active) and 61.1 µM (active) and 23.7 µM (active) in experiment [11].

As for `OCCc1ccccc1`, the Potency entry in experiment [17], in experiment [1], in experiment [4], in experiment [6], in experiment [19] and in [8] was “inactive” each time. The Potency result in [11], in experiment [12] and in [14] was “inactive” in each case. Further, the result in experiment [3], in experiment [5], in experiment [7], in [15] and in experiment [16] was inactive.

For the compound `O=C(O)CCCCCCCC(=O)O`, the Potency entry in [17], in experiment [1], in [4], in experiment [6], in experiment [8] and in experiment [10] was “inactive” in each case. The Potency result in experiment [11], in experiment [12] and in [14] was “inactive” each time. For the same compound, the result in [3], in [5], in [7], in experiment [9], in experiment [15] and in [16] was inactive.
